The values that follow come from PubChem BioAssay AID489043 (National Center for Advancing Translational Sciences (NCATS), 2010).

Records with an inconclusive call do not appear. Where a call stands in place of a potency, no number is given. Active and inactive are the calls of the source. Calls follow the shape of the dose curve; as a rule, active = well fitted activation curve with a large enough effect; inconclusive = small, poorly fitted or top-dose-only effect; inactive = flat fitted curve, though single readings scatter.
Potency is read from the fitted curve at half-maximal effect.

Chain of Relaxin receptor 2 (Homo sapiens) (Q8WXD0 whole entry, looked up): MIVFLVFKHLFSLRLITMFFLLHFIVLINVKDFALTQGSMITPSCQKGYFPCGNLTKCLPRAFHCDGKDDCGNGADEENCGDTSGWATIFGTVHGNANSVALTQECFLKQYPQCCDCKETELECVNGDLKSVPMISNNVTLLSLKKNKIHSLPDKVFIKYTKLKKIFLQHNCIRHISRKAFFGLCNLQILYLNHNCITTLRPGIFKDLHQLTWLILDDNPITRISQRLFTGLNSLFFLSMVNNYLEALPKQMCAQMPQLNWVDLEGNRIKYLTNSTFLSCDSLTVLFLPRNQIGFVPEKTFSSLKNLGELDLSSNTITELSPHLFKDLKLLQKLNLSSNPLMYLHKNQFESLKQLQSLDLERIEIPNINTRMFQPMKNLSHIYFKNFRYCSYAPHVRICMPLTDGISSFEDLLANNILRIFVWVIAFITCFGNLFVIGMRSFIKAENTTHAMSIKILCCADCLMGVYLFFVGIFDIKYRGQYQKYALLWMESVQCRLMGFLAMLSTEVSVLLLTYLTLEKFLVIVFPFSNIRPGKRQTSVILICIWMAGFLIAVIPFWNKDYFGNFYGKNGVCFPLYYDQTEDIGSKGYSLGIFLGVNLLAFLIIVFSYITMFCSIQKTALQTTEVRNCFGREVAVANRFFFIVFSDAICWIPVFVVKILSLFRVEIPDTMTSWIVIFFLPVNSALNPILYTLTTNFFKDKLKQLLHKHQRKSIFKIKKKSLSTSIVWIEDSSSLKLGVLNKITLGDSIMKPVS

The assay deals with Relaxin receptor 2 (Homo sapiens) (UniProt Q8WXD0). Kind of assay: qHTS Assay for Agonists of the Relaxin Receptor RXFP1: RXFP2 Hit Validation. Also: nearly all actives have a fitted effect of over 65% in size. The settings on record: HEK293 RXFP2 cAMP TR-FRET, 30 min; series mostly up to 115 µM. The source says:
NIH Chemical Genomics Center [NCGC] NIH Molecular Libraries Probe Production Centers Network [MLPCN] MLPCN Grant: R03 MH085705-01A1 Assay Submitter (PI): Alexander Agoulnik NCGC Assay Overview: The relaxin hormone is involved in the variety of biological functions in normal tissues and diseases. The role of relaxin is well-established in female reproduction and parturition, mammary gland and endometrial development, maintenance of myometrial quiescence during pregnancy. Relaxin signaling through its G protein-coupled receptor (GPCR) RXFP1 results in ECM remodeling through regulation of collagen deposition, cell invasiveness, proliferation and overall tissue homeostasis. […] Recombinant human relaxin (rhRlx) is currently being tested in clinical trials as a protective agent in congestive heart failure, in treating severe preeclampsia, and as an anti-fibrotic agent in systemic sclerosis. Upon relaxin binding RXFP1 activation leads to the activation of adenylate cyclase (AC) via Gs. cAMP will activate PKA, which phosphorylates many signaling proteins. Thus, detection of cAMP increase is an easy and reliable indication of relaxin receptor activation. To screen for agonists of the relaxin receptor, a HEK293T cell line stably transfected with RXFP1 was used. RXFP1 activation was assayed by changes in cAMP levels as detected with a time-resolved fluorescence energy transfer (TR-FRET) cAMP detection kit. This assay measures activation of a cell expressing RXFP2, another GPCR targeted by relaxin, to determine the selectivity of compounds for RXFP1.
NCGC Assay Protocol Summary: This is a cell-based assay for cAMP second messenger response to screen for agonists of the RXFP2 receptor. The assay was conducted in the presence of a PDE4 inhibitor (Ro 20174). The cells were lysed and the cAMP levels were measured with a TR-FRET cAMP kit. Presence of cAMP in the cell lysate disrupts binding between the cryptate-labeled anti-cAMP and d2-labeled cAMP pair, leading to a decrease in the TR-FRET signal. Data were normalized to the controls for basal activity (buffer only) and 100% activity (29 nM porcine relaxin). The EC50 values were determined from concentration-response data modeled with the standard Hill equation 1536-well assay protocol for the HEK293 RXFP2 cAMP assay: (1) Add 3 ul HEK293 RXFP2 cell culture. 2000 cells/well in DMEM/F12, 10% FBS, 1x Pen/Strep (dispensed offline with MultiDrop Combi). (2) Incubate 16-24 hr at 37C, 5% CO2. (3) Add 1 ul 400uM Ro20174 in DPBS, 0.05% BSA, 0.005% Tween 20. (3) Add 23 nl compounds in DMSO solution. Final concentration was 0.5 - 58 uM. (4) Incubate 30 min at 37C, 5% CO2. (5) Add 1 ul cAMP-d2 in lysis buffer (HTRF cAMP HiRange kit, CisBio). (6) Add 1 ul anti-cAMP antibody-cryptate in lysis buffer (HTRF cAMP HiRange kit, CisBio). (7) Incubate 30 min at room temperature. […] Keywords: relaxin, RXFP1, RXFP2, G-protein coupled receptor, cAMP, agonist, high throughput screening, MLSMR, MLSCN, NIH Roadmap, qHTS and NCGC
For the compound `Cc1cccc(NC(=O)c2ccccc2NC(=O)C2CCCCC2)c1C`, the Potency result was “inactive”. As for `CCN(CC)c1ccc(S(=O)(=O)N2CCOCC2)cc1NC(=O)CSc1nncn1C`, the Potency was 12.3 µM (active). The value for `CCC1(C)Cc2c(sc3c2c2ncnn2c2nnc(SCC(=O)NCc4ccco4)n32)CO1` (stereo not given) was 8.7 µM (active); that for `Cn1c(N)c(C(=O)CSc2nnc(NC3CCCCC3)s2)c(=O)n(C)c1=O` was “inactive”.

Turning to `CC1(C)Cc2nc3sc4c(SCC(=O)NC(c5ccccc5)c5ccccc5)ncnc4c3cc2CO1`, the Potency was 6.15 µM (active). In the case of `CC(=O)CCCCn1c(=O)c2c(ncn2C)n(C)c1=O`, the Potency result is “inactive”.

Turning to `COC(=O)c1nc2ccc(N3CCOCC3)cc2c(C)c1C(=O)OC`, the Potency is 38.9 µM (active). Then `CCNc1nc(NCC)nc(N(C)/N=C/c2ccco2)n1`, with “inactive”. The value for `CCCC(=O)Nc1ncnc2c1ncn2[C@@H]1O[C@@H]2OP(=O)(O)OC[C@H]2[C@H]1OC(=O)CCC` was 0.868 µM (active). Take `CC1(C)O[C@@H]2[C@H](O1)[C@@H](COS(=O)(=O)O)O[C@H]2n1cnc2c(N)ncnc21`: the Potency is 6.15 µM (active).

For the compound `O=C(O)CCSc1ccc2ccccc2n1`, the Potency is 19.4 µM (active). Then `S=c1nc[nH]c2c1[nH]c1ccccc12`, with 6.9 µM (active); and `CCc1ccc(-c2nc3ccc(Br)cc3c(C(=O)O)c2C)s1`, with 4.35 µM (active). Take `CN(C)c1ccc(C(=S)N2CCN(S(=O)(=O)c3ccccc3)CC2)cc1`: the Potency entry is “inactive”. The value for `O=C1CN(c2nc3ccccc3n3cnnc23)CC(=O)N1CCc1ccccc1` was “inactive”; that for `CC1(C)Cc2c(sc3ncnc(NN)c23)CO1` was “inactive”; that for `O=C(OCc1nc2ccsc2c(=O)[nH]1)c1cccc(S(=O)(=O)N2CCOCC2)c1` was 34.6 µM (active).

As for `C=CCOc1c(Cl)cc(CNc2ccc(N(C)C)cc2)cc1OC`, the Potency entry was “inactive”.

Turning to `COc1ccccc1CNS(=O)(=O)c1cc(CN2C(=O)c3cccnc3C2=O)ccc1OC`, the Potency is 30.9 µM (active). Then `Nc1ncnc2c1ncn2C1OC(CO)C(O)C1O` (stereo not given), with 7.76 µM (active); and `Nc1nnc(CC(=O)N/N=C/c2ccc(-c3ccc(Cl)cc3Cl)o2)s1`, with “inactive”; and `CN(C)c1ccc(NC(=O)C2C3C=CC(C3)C2C(=O)O)cc1` (stereo not given), with “inactive”. The value for `Cn1c(=O)c2sccc2n2c(CCCC(=O)NCCc3ccc(S(N)(=O)=O)cc3)nnc12` was 43.6 µM (active); that for `COc1ccc(S(=O)(=O)Nc2ccccn2)c(C)c1C` was “inactive”; that for `Cc1nc2scc(C)n2c(=O)c1S(=O)(=O)N1CCN(c2ccccn2)CC1` was 30.9 µM (active). The value for `COc1ccc(Nc2ncc(C#N)c(N)n2)c(OC)c1` was “inactive”; that for `CC(C)(C)C(=O)Nc1ccccc1C(=O)NCc1ccco1` was “inactive”. For `CC1CCCCN1C(=O)c1ccccc1NC(=O)c1ccco1` (stereo not given), the Potency entry is “inactive”. Then `CCn1c(=O)c2cc(C(=O)Nc3cccc(C(C)=O)c3)sc2c2ccccc21`, with “inactive”; and `O=c1oc2cc(O)c(Cl)cc2c2ccccc12`, with 6.9 µM (active); and `CCc1nn(CC(=O)NCCCN2CCOCC2)c(=O)c2cc3sccc3n12`, with “inactive”. The value for `Cc1cc(C)n(C(=O)CCCn2cc([N+](=O)[O-])cn2)n1` was “inactive”. With `CCN(CC)S(=O)(=O)c1ccc(N2CCOCC2)c(NC(=O)c2cc([N+](=O)[O-])ccc2Cl)c1`, the Potency result is “inactive”.

`O=C(CN1C(=O)c2cccc3cccc(c23)C1=O)NCCN1CCOCC1`: the Potency entry was “inactive”. The value for `COC(=O)Cn1cnc2c(C#N)c3n(c2c1=O)CCCC3` was 30.9 µM (active). The value for `COc1ccc(Cl)cc1-c1n[nH]c(=S)o1` was 4.88 µM (active). The value for `Cn1c(=O)c2c(ncn2CC(=O)N/N=C/c2cn[nH]c2-c2ccc(F)cc2)n(C)c1=O` was 21.8 µM (active); that for `O=C(Nc1ccc(Cl)cc1)Nc1ccccc1Sc1ncc([N+](=O)[O-])s1` was “inactive”. Consider `C=CCNc1ncnc2c1ncn2C1OC(CO)C(O)C1O` (stereo not given), for which the Potency result is “inactive”.

For `CC(=O)Nc1cccc(NC(=O)CSc2nc3c(c(=O)n(C)c(=O)n3C)n2C)c1`, the Potency is 34.6 µM (active).
